Experimental data taken from PubChem BioAssay (Tox21).
Results filed as inconclusive are left out. The source made the active and inactive calls. Unless noted, the call rests on the fitted dose curve; in most records, active means well fitted curve in the direction sought with a large enough effect in the repeat runs; inconclusive means weak or mixed curves; inactive means no such curve, though single readings can be large; an effect the other way counts as inactive or inconclusive.

Key:
[1] = qHTS assay for small molecule agonists of the p53 signaling pathway (AID 651631; calls by dose curve; further: nearly all actives have a fitted effect of over 15% in size)
How it was run: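 Testing took place in human colorectal HCT-116 cells with stable p53RE-driven beta-lactamase. After 16 h of compound exposure at 37 °C, a FRET substrate was added and fluorescence recorded 2 h later.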

[2] = qHTS assay for small molecules that induce genotoxicity in human embryonic kidney cells expressing luciferase-tagged ATAD5 (AID 651632); further: nearly all actives have a fitted effect of over 15% in size
How it was run: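 DMSO vehicle served as the control. HEK293T reporter cells, 16 hr at 37C, then 30 min Amplite at room temperature; ATAD5 induction is measured as luciferase activity.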

[3] = qHTS assay for small molecule agonists of the p53 signaling pathway - cell viability (AID 651633; calls by dose curve; further: series mostly up to about 83 µM; nearly all actives have a fitted effect of over 30% in size)
How it was run: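 Viability counter-read: CellTiter-Glo luminescence (30 min, room temperature) in the same p53RE-bla plates. These plates had been exposed to compounds for 16 h at 37 C.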

[4] = qHTS assay for small molecules that induce genotoxicity in human embryonic kidney cells expressing luciferase-tagged ATAD5 - cell viability (AID 651634; calls by dose curve; further: nearly all actives have a fitted effect of over 25% in size)
How it was run: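 Here HEK293T cells with the ATAD5 luciferase reporter are incubated with test compounds for 15.5 hr, and cytotoxicity is then gauged by measuring protease activity in live cells using fluorescence.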

[5] = qHTS assay for small molecule disruptors of the mitochondrial membrane potential - cell viability (AID 720634; calls by dose curve;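 further: human HepG2 liver cancer cells; series mostly up to about 83 µM; nearly all actives have a fitted effect of over 20% in size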)
How it was run: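 Viability of HepG2 cells is scored from ATP content by luminescence; cells are exposed to compound for 1 hr at 37 C and 5% CO2, then dosed with m-MPI dye before the CellTiter-Glo reagent.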

[6] = qHTS assay to test for compound auto fluorescence at 590 nm (red) in HepG2 cells (AID 720674)
How it was run: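 1 hr compound incubation on HepG2 cells, 37 C, 5% CO2; plate read ex 540 nm / em 590 nm; intensities reported as Rose Bengal sodium equivalents.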

[7] = qHTS assay to test for compound auto fluorescence at 535 nm (green) in HepG2 cells (AID 720675)
[8] = qHTS assay to test for compound auto fluorescence at 460 nm (blue) in HEK293 cells (AID 720678)
How it was run: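 Cells were seeded and left to adhere for 4-5 hr at 37C. Compounds were then pin-transferred. After an overnight incubation at 37C under 5% CO2, intrinsic fluorescence at 405/460 nm was measured and referenced to triamterene.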

[9] = qHTS assay to test for compound auto fluorescence at 590 nm (red) in HEK293 cells (AID 720679)
How it was run: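 Each well held 2,000 HEK293 cells in medium containing 10% dialyzed FBS. Following 4-5 hr attachment at 37C, 23 nL test compound or DMSO was added; plates sat overnight, and red fluorescence (540/590nm) was recorded.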

[10] = qHTS assay to test for compound auto fluorescence at 535 nm (green) in HEK293 cells (AID 720680)
[11] = qHTS assay to test for compound auto fluorescence at 460 nm (blue) in HEK293 cell free culture (AID 720681)
How it was run: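 Blue fluorescence (Ex 405/Em 460 nm, triamterene-equivalent) was read immediately after pin transfer of compound or DMSO into medium (DMEM, 10% FBS) without cells.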

[12] = qHTS assay to test for compound auto fluorescence at 590 nm (red) in HEK293 cell free culture (AID 720683)
How it was run: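 Red-channel autofluorescence of compounds in culture medium (DMEM, 10% FBS), no cells, measured at 540/590 nm. Rose Bengal sodium is the reference fluorophore for equivalence.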

[13] = qHTS assay to test for compound auto fluorescence at 590 nm (red) in HepG2 cell free culture (AID 720684)
How it was run: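 Cell-free; medium MEM + 10% FBS; compound or DMSO added by pintool; read Ex 540/Em 590 nm; Rose Bengal sodium as red reference fluorophore.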

[14] = qHTS assay to test for compound auto fluorescence at 460 nm (blue) in HepG2 cell free culture (AID 720685)
How it was run: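 Cell-free plates of MEM plus 10% FBS received 23 nL compound or DMSO vehicle; blue-channel (405/460 nm) intensity scored against triamterene as reference fluorophore.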

[15] = qHTS assay to test for compound auto fluorescence at 535 nm (green) in HepG2 cell free culture (AID 720686)
[16] = qHTS assay to test for compound auto fluorescence at 460 nm (blue) in HepG2 cells (AID 720687)
How it was run: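 Blue-channel autofluorescence (Ex/Em 405/460 nm, triamterene-equivalent) was measured after 1 hr compound exposure at 37 C, 5% CO2. Cells were HepG2, plated overnight at 37 C in MEM plus 10% FBS.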

[17] = target: Glucocorticoid receptor (Homo sapiens) (UniProt P04150); test: qHTS assay to identify small molecule antagonists of the glucocorticoid receptor (GR) signaling pathway (AID 720692; active means well fitted inhibition curve with a large enough effect in the signal ratio in the repeat runs, not every such curve was filed as active; the % refers to the signal ratio)
How it was run: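 In a 1536-well cell format, compounds were added 4 h after seeding GR-bla HeLa cells, together with dexamethasone at 5 nM final; reporter activity was measured by FRET-substrate fluorescence following 18 h at 37 C.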

[18] = qHTS assay to test for compound auto fluorescence at 535 nm (green) in HEK293 cell free culture (AID 720682)
How it was run: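 DMEM + 10% FBS, cell-free; cpd or DMSO pinned in; Ex485/Em535 read; output as fluorescein-equivalent signal.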

[19] = target: Glucocorticoid receptor (Homo sapiens) (UniProt P04150); test: qHTS assay to identify small molecule agonists of the glucocorticoid receptor (GR) signaling pathway (AID 720691; active means well fitted activation curve with a large enough effect in the signal ratio in the repeat runs, not every such curve was filed as active; the % refers to the signal ratio)
How it was run: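 Compounds in DMSO, alongside positive controls, were added to GR-bla HeLa reporter cells and incubated 18 h at 37 C; GRE-driven beta-lactamase was detected by fluorescence after 2 h with FRET substrate at room temperature.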

Measured: Potency

Glucocorticoid receptor (Homo sapiens), sequence (P04150 whole entry, looked up): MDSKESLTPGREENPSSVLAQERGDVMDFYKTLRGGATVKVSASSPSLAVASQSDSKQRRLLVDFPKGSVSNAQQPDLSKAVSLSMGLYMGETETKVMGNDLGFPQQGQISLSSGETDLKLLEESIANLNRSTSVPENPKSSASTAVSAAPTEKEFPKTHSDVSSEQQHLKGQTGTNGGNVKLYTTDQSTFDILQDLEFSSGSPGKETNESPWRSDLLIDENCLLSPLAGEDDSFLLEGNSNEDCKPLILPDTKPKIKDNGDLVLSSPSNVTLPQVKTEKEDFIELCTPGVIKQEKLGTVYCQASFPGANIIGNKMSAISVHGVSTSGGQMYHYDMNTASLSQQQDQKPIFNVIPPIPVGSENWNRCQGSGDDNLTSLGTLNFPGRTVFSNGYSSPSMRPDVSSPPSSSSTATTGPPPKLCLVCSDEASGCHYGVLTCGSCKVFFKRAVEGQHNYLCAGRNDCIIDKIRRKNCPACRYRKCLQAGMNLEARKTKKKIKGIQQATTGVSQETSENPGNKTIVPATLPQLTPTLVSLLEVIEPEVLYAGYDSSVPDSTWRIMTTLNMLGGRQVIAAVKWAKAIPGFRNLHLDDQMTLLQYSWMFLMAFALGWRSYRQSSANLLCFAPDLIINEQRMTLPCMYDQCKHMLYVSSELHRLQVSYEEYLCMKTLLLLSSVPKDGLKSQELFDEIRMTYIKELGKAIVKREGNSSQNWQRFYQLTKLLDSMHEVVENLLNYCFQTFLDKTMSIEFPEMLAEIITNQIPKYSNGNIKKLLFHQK

CC(C)[C@H](N)C(=O)OCCOCn1cnc2c(=O)[nH]c(N)nc21
not listed: [18] | [19]
inactive: all other assays above

NCCN1CCNC1=O
inactive: all assays above

CCCCc1ccc2cccc(S(=O)(=O)O)c2c1
not listed: [13] | [17] | [19]
inactive: all other assays above

C=CC(=O)OCCCCCC
not listed: [13] | [17] | [19]
inactive: all other assays above

C=C(C)C(=O)NCCCN(C)C
not listed: [17]
inactive: all other assays above

CC(C=O)Cc1ccc(C(C)C)cc1 (stereo not drawn)
inactive: all assays above

CN1[C@@H]2CC[C@H]1CC(NC(=O)n1c(=O)[nH]c3ccccc31)C2 (stereo partly drawn)
inactive: all assays above

C=C(C)C(=O)OCCC(C)OC(=O)C(=C)C (stereo not drawn)
inactive: all assays above
